Most compounds without a hit are left out; they make up all but 3.6% or so of the library.
CRE-bla Fsk: CRE-bla signaling modulation under forskolin stimulation; CHO CRE-bla reporter (cAMP response element driving beta-lactamase), forskolin EC10, beta-lactamase ratio; Potency, µM (titrated, usually from 38.2 µM), for the others: top-dose activity change, negative = inhibition, actives largely listed as activators; actives 2.5% (n = 71,000); AID 662; active = well fitted activation curve with a large enough effect in the signal ratio, with a control signal flat, not every such curve was filed as active; inconclusive = small, poorly fitted or top-dose-only effect, or effect the other way, or a change in a side signal; the % refers to the signal ratio; also: % of control where 0% means no effect
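Modulation of forskolin signalling: compounds in titration series added with EC10 NKH 477 to CHO cells carrying a CRE-driven beta-lactamase reporter, 3 h, 37C. CCF4 FRET ratio (460/530 nm, ex 405 nm) gives %activity and AC50.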
IkB sig inh: suppresses IkB signaling in ABC-DLBCL reporter cells. ABC-DLBCL IkBa-CBG/CBR dual luciferase ratio, 4 h; response scale: scaled: untreated 0%, proteasome inhibitor 100%. Potency, µM (titrated, usually from 57.1 µM), inactives show at the top dose IkBa stabilization activation. actives 0.04% (n = 110,000); active = well fitted curve in the direction sought with a large enough effect in the signal ratio, not every such curve was filed as active; inconclusive = small, poorly fitted or top-dose-only effect, or a change in a side signal; the % refers to the signal ratio;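 also: the direction sought is a rising ratio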
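In this assay, an IκBα–CBG68 fusion accumulates when IKK-driven degradation is blocked; native CBR normalizes for cell number. OCI-Ly3 cells were treated 4 h with compound and doxycycline, then green and red light read after Chroma-Glo addition.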
TSHR ag: agonists of human thyroid stimulating hormone receptor; P16473; actives 0.48% (n = 73,000); Potency, µM (series often up to 57.1 µM), inactives show at the top dose activation, usual class: activators; HEK293-CNG-TSHR cells (CNG channel as cAMP sensor), membrane potential dye, cAMP; active = well fitted activation curve with a large enough effect in the main read-out, with a control signal flat, not every such curve was filed as active; inconclusive = small, poorly fitted or top-dose-only effect, or a change in a side signal; inactive = no such curve, though single readings can be large or run the other way; % of control where 0% means no effect;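 also: the control signal comes from parental cells without the receptor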
Target sequence (P16473 whole entry, looked up): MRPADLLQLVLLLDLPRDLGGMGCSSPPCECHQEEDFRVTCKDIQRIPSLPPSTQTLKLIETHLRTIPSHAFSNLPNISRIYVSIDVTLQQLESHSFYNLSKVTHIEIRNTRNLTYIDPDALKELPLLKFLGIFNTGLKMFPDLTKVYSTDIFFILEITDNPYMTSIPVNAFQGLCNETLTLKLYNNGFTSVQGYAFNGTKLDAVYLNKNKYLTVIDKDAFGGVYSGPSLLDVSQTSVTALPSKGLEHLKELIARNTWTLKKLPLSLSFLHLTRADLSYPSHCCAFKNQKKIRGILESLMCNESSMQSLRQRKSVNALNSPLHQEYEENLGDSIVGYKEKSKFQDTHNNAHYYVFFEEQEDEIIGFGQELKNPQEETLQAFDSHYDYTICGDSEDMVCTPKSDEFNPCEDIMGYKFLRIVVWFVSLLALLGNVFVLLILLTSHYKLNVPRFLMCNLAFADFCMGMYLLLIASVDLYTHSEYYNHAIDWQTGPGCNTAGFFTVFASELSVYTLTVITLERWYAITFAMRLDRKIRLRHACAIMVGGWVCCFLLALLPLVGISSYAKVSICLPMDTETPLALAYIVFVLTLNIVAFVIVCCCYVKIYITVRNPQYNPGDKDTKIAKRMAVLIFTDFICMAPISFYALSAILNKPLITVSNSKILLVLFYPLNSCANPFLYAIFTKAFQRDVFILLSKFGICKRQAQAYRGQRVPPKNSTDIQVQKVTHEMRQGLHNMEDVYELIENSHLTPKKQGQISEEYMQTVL
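HEK 293 cells stably expressing TSHR and a cAMP-gated CNG channel; parental CNG-only cells as counterscreen. Cells preloaded 60 min with membrane potential dye plus 100 uM RO 20-1724, then compound 30 min; fluorescence read at 590 nm.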
ERK AVP inh: vasopressin-driven ERK pathway inhibition. actives 0.99% (n = 72,000). Potency, µM (top dose mostly 57.5 µM), for inactives: at the highest dose activity, negative = inhibition, actives largely listed as inhibitors. HEK293-V1b, vasopressin-stimulated pERK AlphaScreen; also: % is scaled to controls: 0 for no effect and ±100 for the full control effect; nearly all actives have a fitted effect of over 55% in size
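qHTS, compounds titrated on V1b-expressing HEK293 cells. Preincubation 30 min at 37C, vasopressin 25 nM for 5 min, lysis 10 min, bead incubation 5 hr at room temperature.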
HEK293 cAMP cs: parental HEK293 cAMP activation (counter-screen); Potency, µM (titrated, usually from 57.1 µM), for the others: at the highest dose activation, actives largely listed as activators; actives 2.5% (n = 73,000); parental HEK293 CNG cAMP sensor, membrane potential fluorescence; also: % of control where 0% means no effect; nearly all actives have a fitted effect of over 55% in size
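Counterscreen for endogenous-receptor signalling: CNG-channel HEK 293 cells report cAMP rise by membrane depolarization. After 60 min dye equilibration with 100 uM RO 20-1724, compounds incubated 30 min before bottom-read fluorescence at 590 nm.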
The depositor's hits bear a star; ? = inconclusive; . = no result shown; [ ] = remark or other dose. Unless noted, calls follow the shape of the dose curve; as a rule, active = well fitted curve in the direction sought with a large enough effect; inconclusive = small, poorly fitted or top-dose-only effect, or another doubt; inactive = no such curve, though single readings can be large; an effect the other way counts as inactive or inconclusive. Potency is read from the fitted curve at half-maximal effect.

SMILES	CRE-bla Fsk	IkB sig inh	TSHR ag	ERK AVP inh	HEK293 cAMP cs
CCOC(=O)c1cc(C#N)c(SCc2ccc(C#N)cc2)nc1C	?	-1%	?	30%	32µM*
COc1cc(C2c3c(-c4cc(C)cc(C)c4O)n[nH]c3C(=O)N2CCCO)cc(OC)c1OC (stereo unspecified)	16%	-1%	14%	-2%	-5%
CN(C)C(=O)c1ccc(-c2nc(Nc3ccc(F)cc3)c3ccccc3n2)cc1	4µM*	-7%[11.4 µM]	32µM*	?	16%
O=C(c1ccco1)N1CCN(S(=O)(=O)c2ccc(F)cc2)CC1	0%	2%	1%	2%	2%
Cc1ccc(-c2nnc(SCC(=O)Nc3ccc4c(c3)OCCO4)n2N)cc1	-1%	3%	-4%	4%	-1%
Nc1c(C(=O)NCc2ccco2)sc2nc3c(cc12)C(=O)CCC3	?	3%	-3%	?	-4%
Cc1nnc2ccc(Oc3ccc(-c4ccccc4)cc3)nn12	0.79µM*	-1%	?	-22%	?
COC(=O)[C@@]1(Cc2ccccc2)[C@H]2c3cc(C(=O)N4CCCC4)n(CCc4ccccn4)c3C[C@H]2CN1C(=O)c1ccccc1	?	.	?	-4%	16µM*
O=C(c1ccco1)N1CCN(c2ncnc3c(-c4ccccc4)nsc23)CC1	4%	?	18%	25µM*	28%
COc1ccc(-n2c(=O)c(C)nc3cnc(Oc4ccccc4)nc32)cc1	2.5µM*	1%[11.4 µM]	-1%	-9%	19%
Cc1cc(NC(=O)c2cc(-c3ccc(Cl)cc3)on2)nn1Cc1ccc(Cl)cc1	.	5%	.	.	.
CCCNC(=O)Cc1cc(=O)[nH]c(=O)[nH]1	2µM*	1%	?	.	?
CCCn1c(=O)c2[nH]c(-c3ccccc3)nc2n(CCC)c1=O	0.2µM*	0%	-3%	-21%	7%
COc1ccc(CN/C(C)=C(/C#N)C(N)=O)cc1OC	?	-3%	13µM*	-15%	-2%
COc1cc(NC(=O)CSc2nc3ncccc3o2)cc(OC)c1	.	-1%	.	.	.
CCc1cc2c(nc1CC)CCN(CC/C(C)=N/OC[C@@H](C)[C@H](OCc1ccccc1)C(C)C)C2	.	.	3%[11.4 µM]	11%[11.5 µM]	-3%[11.4 µM]
COC(=O)c1cc(OC)c(OC)cc1NC(=O)c1ccccc1	0.4µM*	0%	12%[11.4 µM]	?	18%[11.4 µM]
OCc1cnc(SCc2cccc(F)c2)n1Cc1ccc(F)cc1	.	0%	.	.	.
N#Cc1ccc2ccn(CC(=O)NC3CCCCC3)c2c1	-2%	0%	?	1%	16µM*
CCCSc1nc2c(cnn2-c2ccc(C)cc2)c(=O)[nH]1	10µM*	-2%	-1%[11.4 µM]	.	5%
COc1ccc(NC(=O)COC(=O)c2ccc(Br)o2)cc1OC	-4%	0%	0%	15%	15%
O=C(c1ccc(CS(=O)(=O)c2ccc(Br)cc2)o1)N1CCN(c2ccc(F)cc2)CC1	.	1%	.	.	.
CCOc1ccccc1CN1C(=O)NC(C)(c2ccccc2)C1=O (stereo unspecified)	-14%	0%	.	-3%	23%
c1ccc(-c2cnc(CSc3ncnc4sccc34)o2)cc1	2%	?	?	32µM*	16µM*
CC(C)c1nc2oc3c(NCc4ccccn4)ncnc3c2c2c1COC(C)(C)C2	?	0%	-1%	-17%	1%
SMILES	CRE-bla Fsk	IkB sig inh	TSHR ag	ERK AVP inh	HEK293 cAMP cs
Clc1ccc(C2=Nn3c(nnc3-c3cccnc3)SC2)s1	3%	2%	26%	6%	-7%
CCC(=O)Nc1nonc1-c1nc2ccccc2n1CC(C)C	0%	0%	?	5%	25µM*
O=C(/C=C/c1ccc(O)cc1)c1cccs1	.	.	.	16µM*	.
CCc1nc(SCC(=O)NCc2ccco2)c2c3c(sc2n1)CCCC3	?	-1%	?	1%	5µM*
c1ccc(CCc2nc(-c3cccnc3)no2)cc1	11%	4%	-11%	3%	-8%
CCCCCc1cc(O)c2c(C)cc(=O)oc2c1	?	-2%	?	-4%	3.2µM*
COc1ccc(-c2noc(-c3ccccc3C(=O)Nc3cccnc3)n2)cc1	?	-2%	?	-16%	?
Cn1cccc1C(=O)N1CCC[C@@]2(CCN(Cc3ccc(C#N)cc3)C2)C1	-6%	0%[11.4 µM]	7%	19%	10%
CCCCn1nnnc1NCc1cccnc1	-1%	-1%	-12%	-1%	3%
FC(F)(F)c1cc(-c2ccco2)nc(NCc2cccnc2)n1	18%	3%	?	?	25µM*
Cn1c(=O)[nH]c(=O)c2c1nc(N1CCCC1)n2CCCSc1nc2ccccc2o1	?	1%	0%	-17%	-6%
Cc1occc1-c1nnc(SCC(=O)NCCc2ccccc2)n1Cc1ccccc1	-6%	?	?	-22%	20µM*
COc1ccc(-c2cc(C(=O)NC(C)c3ccccc3)c3cc(C(C)C)ccc3n2)cc1 (stereo unspecified)	.	-1%	.	.	.
Cc1sc2nc(SCC(=O)NCc3ccco3)n(-c3ccccc3)c(=O)c2c1C	6%	-1%	.	-8%	-7%
COc1ccc(C)cc1NC(=O)CN1C(=O)CSc2ccc(S(=O)(=O)N3CCCC3)cc21	.	-2%	.	.	.
COc1ccc(CNC(=O)C2CCN(S(=O)(=O)c3cccc4nonc34)CC2)cc1OC	.	1%	.	.	.
COCCCn1c(=N)c(C(=O)NCc2cccnc2)cc2c(=O)n3cc(C)ccc3nc21	.	1%	.	.	.
O=C1C2C3C=CC(C3)C2C(=O)N1Cc1ccccc1 (stereo unspecified)	1µM*	?	?	-36%	?
Cc1nc2sccn2c1-c1nc(C2CC2)c(C(=O)c2ccc3c(c2)NC(=O)CO3)s1	2.5µM*	0%	3%	-3%	-2%
O=c1nc(N2CCOCC2)ccn1-c1nc(-c2ccccc2)oc1-c1ccccc1	?	2%	6%	-22%	5%
CCOc1cccc(CC(=O)N2CCc3c([nH]c4ccccc34)C2c2ccc(SC)cc2)c1OCC (stereo unspecified)	.	1%	.	.	.
Cc1ccccc1-c1cc(NCc2cccnc2)ncn1	3%	1%[11.4 µM]	27%	-9%	12%
CCC(C)Sc1nc2c(c(=O)[nH]c(=O)n2C)n1Cc1ccccc1Cl (stereo unspecified)	5µM*	1%	19%	.	9%
COC(=O)c1c(C)n(-c2ccc(OC)cc2)c2ccc(O)cc12	16%	?	.	25µM*	4%
Cc1cc(C)cc(NC(=O)Cn2nnc(C(=O)NCCc3ccccc3)c2N)c1	.	-2%	.	.	.
COc1ccc(-n2nc3cc(C)c(N)c(Br)c3n2)cc1	?	?	-11%	32µM*	-4%

Source: PubChem (National Center for Advancing Translational Sciences (NCATS))
